Assay [1] is described as follows: growth inhibition of DIPG glioma cells, dose response, cell-based, SU-DIPG-XIII, MIPE4.0, CellTiter-Glo, qHTS (AID 1347061; cut-off not given, nearly all actives have AC50 up to about 37 µM;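 further: cells exposed to compound for 48 hours before readout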). To be noted: SU-DIPG-XIII viability, CellTiter-Glo ATP luminescence.
A short description of assay [2]: growth inhibition of DIPG glioma cells, dose response, cell-based, JHH-DIPG-1, MIPE4.0, CellTiter-Glo, qHTS (AID 1347062; cut-off not given, nearly all actives have AC50 up to about 27 µM;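 on AC50: cells exposed to compound for two days before readout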). The settings on record: JHH-DIPG-1 viability, CellTiter-Glo ATP luminescence. (In general: In ATP-based viability assays light output follows the ATP content of the culture.)
A short description of assay [3]: growth inhibition of DIPG glioma cells, dose response, cell-based, SU-DIPG-IV, MIPE4.0, CellTiter-Glo, qHTS (AID 1347063).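 Further: compound exposure lasted 48 hours before the viability readout.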 The settings on record: SU-DIPG-IV viability, CellTiter-Glo ATP luminescence.
Assay [4] can be described thus: SU-DIPG-VI glioma cell viability, MIPE4.0 library, CellTiter-Glo luminescence, qHTS (AID 1347066).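 Further: cells exposed to compound for 48 hours before readout.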 The settings on record: CellTiter-Glo ATP luminescence.
A short description of assay [5]: growth inhibition of DIPG glioma cells, dose response, cell-based, SU-DIPG-XIII, MIPE5.0, CellTiter-Glo, qHTS (AID 1347064; cut-off not given, nearly all actives have AC50 up to about 23 µM). To be noted: SU-DIPG-XIII viability, CellTiter-Glo ATP luminescence.
The nature of assay [6]: SU-DIPG-XXV glioma cell viability, MIPE5.0 library, qHTS (AID 1347068; cut-off not given, nearly all actives have IC50 up to about 30 µM). For orientation: Quantitative high-throughput screening tests each substance at several concentrations.
Assay [7] is described as follows: viability loss in pontine glioma line – cell-based, SU-DIPG-XXV, MIPE5.0, CellTiter-Glo, qHTS, dose response (AID 1347065; cut-off not given, nearly all actives have AC50 up to about 26 µM;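 further: cells exposed to compound for 48 hours before ATP readout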). The settings on record: CellTiter-Glo ATP luminescence.
A short description of assay [8]: JHH-DIPG-1 glioma cell viability, MIPE5.0 library, CellTiter-Glo luminescence, qHTS (AID 1347067; cut-off not given, nearly all actives have AC50 up to about 26 µM;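 further: cells exposed to compound for 48 hours before readout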). To be noted: JHH-DIPG-1 glioma viability, CellTiter-Glo ATP luminescence.

Results filed as inconclusive are left out. Active and inactive are the calls of the source. Unless noted, cut-off not given; nearly all actives show AC50 up to about 30 µM.

Consider `CCN1C[C@H](C)n2c(c(O)c3c(=O)n(Cc4ccc(F)c(Cl)c4)nc(C(=O)NC)c32)C1=O`, for which the call in assay [1], in assay [2], in assay [3] and in assay [4] was inactive.

`CO/N=C(/C(=O)N[C@@H]1C(=O)N2C(C(=O)O)=C(Cn3ccc(=N)n3CCO)CS[C@H]12)c1csc(N)n1`: the compound was classed as inactive in assay [1], in assay [2], in assay [3] and in assay [4].

For `C=C1C[C@@]2(O)O[C@@]3(C[C@H]2C(C)C)[C@@H](C)CC[C@@H]13`, the compound was called inactive in assay [1], in assay [2], in assay [3], in assay [5], in assay [4] and in assay [6].

As usually defined, the AC50 is the midpoint of the concentration-response curve, whichever way the signal moves. As for `CNC(=O)c1ccc(Nc2cc(Nc3ccccc3S(=O)(=O)C(C)C)c3cc[nH]c3n2)nc1`, the AC50 in assay [1] is 16.6 µM (active); in assay [2] it was 14.8 µM (active); in assay [3] it was 11.8 µM (active); in assay [4] it was 16.6 µM (active).

For `O=C(O)[C@H]1O[C@H](Oc2cc3oc(-c4ccccc4)cc(=O)c3c(O)c2O)[C@H](O)[C@@H](O)[C@@H]1O`, the call in assay [1], in assay [2], in assay [3] and in assay [4] was inactive.

As for `CC(C)(C)COc1ccc(-n2cc(C(=O)O)cn2)cc1C#N`, the compound was called inactive in assay [1], in assay [2], in assay [3], in assay [7], in assay [4] and in assay [6].

For the compound `Nc1n[nH]c2nnc(-c3c(-c4ccccc4)nn4ccccc34)cc12`, the half-maximal activity concentration (AC50) was 20.9 µM (active) in assay [1], 20.9 µM (active) in assay [2], 0.209 µM (active) in assay [3] and 2.96 µM (active) in assay [4]. For the same compound, the result in assay [7], in assay [8] and in assay [6] was inactive.

As to `Nc1ccn([C@H]2CS[C@@H](CO)O2)c(=O)n1`, the result in assay [1], in assay [2], in assay [3] and in assay [4] was inactive.

On to `CC(C)(C)OC(=O)N[C@H]1CCCCC/C=C\[C@@H]2C[C@@]2(C(=O)NS(=O)(=O)C2CC2)NC(=O)[C@@H]2C[C@@H](OC(=O)N3Cc4cccc(F)c4C3)CN2C1=O`, for which the compound was called inactive in assay [1], in assay [2], in assay [3], in assay [5], in assay [4] and in assay [6].

As for `Nc1nc(=O)n([C@H]2CSC(CO)O2)cc1F` (stereo partly specified), the outcome in assay [1], in assay [2], in assay [3] and in assay [4] was inactive.

On to `CN(C)c1nc(Cc2ccc(NC(=O)c3ccc(C(F)(F)F)cc3)cc2)nc(N(C)C)c1CC(=O)O`, for which the compound was classed as inactive in assay [1], in assay [2], in assay [3] and in assay [4].

For the compound `C[C@]12CC[C@H](O)CC1=CCC1C2CC[C@]2(C)C(n3cnc4ccccc43)=CCC12` (stereo partly specified), the compound was called inactive in assay [1], in assay [2], in assay [3] and in assay [6]. Besides, the AC50 in assay [7] was 20.9 µM (active).

For `CC(NCc1ccc2c(c1)nc(NC(=O)c1ccc(-c3cn[nH]c3)s1)n2CC(C)(C)O)C(C)(C)C` (stereo unspecified), the AC50 was 3.32 µM (active) in assay [1], 0.332 µM (active) in assay [2], 0.833 µM (active) in assay [3] and 5.9 µM (active) in assay [4].

On to `COC1=C2C[C@@H](C)C[C@H](OC)[C@H](O)[C@@H](C)/C=C(\C)[C@H](OC(N)=O)[C@@H](OC)/C=C/C=C(\C)C(=O)NC(=CC1=O)C2=O`, for which the AC50 in assay [1] was 0.372 µM (active); in assay [2], 0.296 µM (active); in assay [3] it was 0.526 µM (active); in assay [4], 2.35 µM (active).

As for `C[C@H](NCc1ccc(OCc2cccc(F)c2)cc1)C(N)=O`, the AC50 is 18.7 µM (active) in assay [1], 4.69 µM (active) in assay [2], 9.35 µM (active) in assay [3] and 14.8 µM (active) in assay [4].

As for `CN(C)CCCNC(=O)c1ccc(-c2cc(O)c3ncccc3c2)cc1`, the result in assay [1], in assay [2], in assay [3], in assay [7] and in assay [8] was inactive.

As to `Cc1cc(-c2nnc3n2CCCCC3)c(C)n1-c1ccccc1`, the result in assay [1], in assay [2], in assay [3] and in assay [4] was inactive.

Regarding `Cc1ccnc(NS(=O)(=O)c2ccc(NC(=O)Nc3ccc(S(=O)(=O)Nc4nccc(C)n4)cc3)cc2)n1`, the compound was called inactive in assay [1], in assay [7], in assay [4], in assay [8] and in assay [6]. The AC50 is 2.64 µM (active) in assay [2] and 14.8 µM (active) in assay [3].

Turning to `C=C1/C(=C\C=C2/CCC[C@]3(C)[C@@H]([C@H](C)/C=C/[C@H](C)C(C)C)CC[C@@H]23)C[C@@H](O)C[C@@H]1O`, the AC50 was 8.33 µM (active) in assay [1]; 0.418 µM (active) in assay [2]; 5.9 µM (active) in assay [3]; 18.6 µM (active) in assay [7]; 23.5 µM (active) in assay [4]; 26.3 µM (active) in assay [8]. The outcome in assay [6] was inactive.

Consider `O=C(O)c1cc(O)c2c(c1)C(=O)c1cccc(O)c1C2=O`, for which the compound was called inactive in assay [1], in assay [2], in assay [3], in assay [5], in assay [8] and in assay [6].

As to `CN1[C@@H]2CC(OC(=O)[C@@H](CO)c3ccccc3)C[C@H]1[C@H]1O[C@H]12` (stereo partly specified), the call in assay [1], in assay [2], in assay [3] and in assay [4] was inactive.

For `Nc1nc(F)nc2c1ncn2[C@@H]1O[C@H](CO)[C@@H](O)[C@H]1O`, the AC50 in assay [1] is 1.05 µM (active); in assay [2], 0.59 µM (active); in assay [3], 0.264 µM (active); in assay [4], 0.833 µM (active).

As to `Cc1nnc(C(C)C)n1C1C[C@H]2CC[C@@H](C1)N2CC[C@H](NC(=O)C1CCC(F)(F)CC1)c1ccccc1` (stereo partly specified), the result in assay [1], in assay [2], in assay [3] and in assay [4] was inactive.

In the case of `CCC(CC)[C@H](NC(C)=O)[C@@H]1[C@H](O)[C@@H](C(=O)O)C[C@H]1N=C(N)N`, the outcome in assay [1], in assay [2], in assay [3] and in assay [4] was inactive.

Consider `Nc1ncnc2c1ncn2[C@@H]1O[C@@H](CO)[C@H](O)[C@@H]1O`, for which the call in assay [1], in assay [2], in assay [3] and in assay [4] was inactive.

With `CCC(C)CCCCC(=O)N[C@@H](CCN)C(=O)NC(C(=O)N[C@H](CCN)C(=O)N[C@@H]1CCNC(=O)C([C@@H](C)O)NC(=O)[C@@H](CCN)NC(=O)[C@@H](CCN)NC(=O)[C@@H](CC(C)C)NC(=O)[C@H](Cc2ccccc2)NC(=O)[C@H](CCN)NC1=O)[C@@H](C)O` (stereo partly specified), the compound was called inactive in assay [1], in assay [2], in assay [3], in assay [7], in assay [4] and in assay [8]. The call in assay [6] was inactive.

Source of the values: PubChem BioAssay.
